Experiment [1] in a line: NCI Yeast Anticancer Drug Screen. Data for the rad50 strain (AID 155).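 Note: 0% = growth of vehicle-only cultures of the same strain.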 Particulars: S. cerevisiae rad50 strain growth inhibition; at 50.0 µM; stronger effect = higher value. A digest of the protocol:
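Vehicle-treated cultures provide the reference for the growth inhibition reported for compound-exposed, repair-deficient yeast.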

A short description of experiment [2]: NCI Yeast Anticancer Drug Screen. Data for the mec2-1 strain (AID 157). The following applies: S. cerevisiae mec2-1 strain, at 50.0 µM, stronger effect = higher value. The method, boiled down: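 Compounds were applied to mec2-1 yeast cells. Their growth was then compared with that of vehicle-treated cultures to give growth inhibition.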
A short description of experiment [3]: NCI Yeast Anticancer Drug Screen. Data for the sgs1 mgt1 strain (AID 161).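 Note: 0% = growth of cultures given vehicle only.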 The following applies: S. cerevisiae sgs1 mgt1 strain, at 50.0 µM, stronger effect = higher value. A digest of the protocol:
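Percent growth inhibition was derived by comparing compound-exposed mutant yeast with vehicle-exposed cultures. The strain carries alterations in DNA damage repair.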

Experiment [4] is described as follows: NCI Yeast Anticancer Drug Screen. Data for the cln2 rad14 strain (AID 165).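 Note: 0% = growth equal to vehicle treated cultures.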 Particulars: S. cerevisiae cln2 rad14 strain, at 50.0 µM, stronger effect = higher value. A digest of the protocol: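 Strain: cln2 rad14 yeast, altered in cell cycle control and DNA damage repair. Read-out: growth inhibition vs vehicle.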
A short description of experiment [5]: NCI Yeast Anticancer Drug Screen. Data for the bub3 strain (AID 167). The following applies: S. cerevisiae bub3 mutant strain, at 50.0 µM, stronger effect = higher value. The method, boiled down: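 Mutant yeast screening strain plus compound; vehicle-treated cultures serve as the 0% inhibition reference.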
A short description of experiment [6]: NCI Yeast Anticancer Drug Screen. Data for the mlh1 rad18 strain (AID 175). The following applies: S. cerevisiae mlh1 rad18 strain growth inhibition; at 50.0 µM; stronger effect = higher value. The method, boiled down:
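A repair-deficient yeast strain is exposed to test compound, and growth is scored relative to vehicle-treated controls.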

This is part of a sample that, as a whole, favours compounds with a hit. Of some 79,000 tested, about 15% had one in any assay. A number with no mark means an inactive call. Active and inactive are the calls of the source. Cut-off read from the data, not from the text of the source: active = growth inhibition above about 70%; inactive = the rest.

Regarding `O=C1CCC(=O)N1c1ccc([As](=O)(O)O)cc1`, the growth inhibition in experiment [1] was -2.55%; in experiment [2], -9.15%; in experiment [3] it was 13.2%; in experiment [4], -28.1%; in experiment [5] it was 0.6%; in experiment [6] it was -16.9%.

As to `COc1cc2c(cc1OC)C13CCN4CC5CCOC6CC(=O)N2C1C6C5CC43` (stereo unspecified), the growth inhibition in experiment [1] was 8.6%; in experiment [2], 6.35%; in experiment [3], 21.6%; in experiment [4] it was 10.2%; in experiment [5], -7.5%; in experiment [6], -72.3%.

In the case of `CC(C)c1cccc(C(C)C)c1O`, the growth inhibition was 22.2% in experiment [1]; 26% in experiment [2]; -21.9% in experiment [3]; 3.5% in experiment [4]; 10.9% in experiment [5]; 12.9% in experiment [6].

Consider `O=C1CC=C2C3CC4N(CCC45c4ccccc4N1C25)C/C3=C\CO` (stereo unspecified), for which the growth inhibition in experiment [1] is 22.8%; in experiment [2] it was -11.7%; in experiment [3], -5.3%; in experiment [4] it was 0%; in experiment [5], 37%; in experiment [6], -38%.

For the molecule `CC(=O)N(N=O)c1cc(Cl)ccc1Cl`, the growth inhibition was -2.75% in experiment [1]; -11.1% in experiment [2]; 3.15% in experiment [3]; -2.15% in experiment [4]; -5.5% in experiment [5]; -1.45% in experiment [6].

Regarding `CC(=O)[CH-]C(C)=O.O=[N+]([O-])O.[NH-]C1CCCCC1[NH-].[Pt+4]` (stereo unspecified), the growth inhibition in experiment [1] is 97.2% (active); in experiment [2], 98.5% (active); in experiment [3] it was 94.3% (active); in experiment [4], 98% (active); in experiment [5] it was 98.8% (active); in experiment [6] it was 94.8% (active).

Take `O.[Cr+3].[NH2-].[NH2-].[NH2-].[NH2-].[NH2-].[O-][Cl+3]([O-])([O-])O`: the growth inhibition in experiment [1] is 16.6%; in experiment [2], 6.85%; in experiment [3], -0.4%; in experiment [4] it was 9.75%; in experiment [5], 3.85%; in experiment [6], -18.1%.

For `CP(C)(=S)P(C)(C)=S`, the growth inhibition in experiment [1] was 10.8%; in experiment [2], 6.05%; in experiment [3] it was 14.6%; in experiment [4], -9.1%; in experiment [5] it was 3.05%; in experiment [6], -18.5%.

On to `C=CCn1nnnc1N`, for which the growth inhibition in experiment [1] was -4.3%; in experiment [2], -16.8%; in experiment [3] it was -5.55%; in experiment [4] it was -37.9%; in experiment [5], 3.1%; in experiment [6], -6.2%.

In the case of `O=S(=O)(O)O.[In]`, the growth inhibition in experiment [1] is 22.2%; in experiment [2], 41.6%; in experiment [3] it was 39.1%; in experiment [4] it was 10.1%; in experiment [5] it was 26.5%; in experiment [6] it was 15.1%.

On to `Cc1cccc2c1[se]c1ccccc12`, for which the growth inhibition was -11.5% in experiment [1]; -3.85% in experiment [2]; -12% in experiment [3]; 4.45% in experiment [4]; 2.7% in experiment [5]; -17.1% in experiment [6].

`C=C1C(=O)OC2CC3(C)OC3C3OC3C3=CC(OC3=O)C12` (stereo unspecified): the growth inhibition in experiment [1] was 18.9%; in experiment [2], 34.7%; in experiment [3], 57.1%; in experiment [4], 29.6%; in experiment [5], 41.4%; in experiment [6] it was 38.1%.

With `N#CC(C#N)C1CN2CCC1CC2` (stereo unspecified), the growth inhibition in experiment [1] was 1.95%; in experiment [2], 13.3%; in experiment [3], 15.6%; in experiment [4], 24.5%; in experiment [5], 4.9%; in experiment [6], -26.6%.

For `CC1CN1P(=O)(N1CCc2ccccc21)N1CC1C` (stereo unspecified), the growth inhibition in experiment [1] was -21.8%; in experiment [2] it was -7.9%; in experiment [3] it was -5.6%; in experiment [4], -24.7%; in experiment [5], 5.9%; in experiment [6], 0.85%.

Consider `c1ccc(NC2CCN(C3(c4ccccc4)CCCCC3)CC2)cc1`, for which the growth inhibition in experiment [1] was -17.9%; in experiment [2], -6.8%; in experiment [3] it was -6.85%; in experiment [4], -45.6%; in experiment [5] it was -1.75%; in experiment [6] it was -8.1%.

Turning to `CCOC(=O)C1C(c2ccco2)C2(C#N)C(=N)OC1(C)C2(C#N)C#N` (stereo unspecified), the growth inhibition in experiment [1] was 3.45%; in experiment [2], 12.3%; in experiment [3] it was -39.5%; in experiment [4], -0.9%; in experiment [5], -36.8%; in experiment [6], -52%.

Regarding `NC(=O)c1cc([N+](=O)[O-])c(N(CCCl)CCCl)c([N+](=O)[O-])c1`, the growth inhibition was 13.8% in experiment [1]; 17.1% in experiment [2]; 5.05% in experiment [3]; 17.9% in experiment [4]; -1.55% in experiment [5]; 17.8% in experiment [6].

Turning to `CCOP(=S)(OCC)OP(=S)(OCC)OCC`, the growth inhibition in experiment [1] was -44.5%; in experiment [2] it was -50.4%; in experiment [3] it was -40.6%; in experiment [4], -13.9%; in experiment [5] it was -28.1%; in experiment [6], -42.1%.

Turning to `CN1C2CCC1CC(OC(=O)c1cccc(O)c1)C2` (stereo unspecified), the growth inhibition was 30.9% in experiment [1]; 0.55% in experiment [2]; 0.9% in experiment [3]; 4.95% in experiment [4]; 15.9% in experiment [5]; 16.4% in experiment [6].

As for `CCOC(=O)/C(=C\c1ccc(N(C)C)cc1)[Se]c1ccccc1`, the growth inhibition in experiment [1] is 12.7%; in experiment [2] it was -2.8%; in experiment [3] it was -0.3%; in experiment [4] it was 5%; in experiment [5], 18.6%; in experiment [6], 56.4%.

In the case of `O=C(O)C(F)(F)F.O=C(O)C(F)(F)F.[C-]#[O+].[Ru].c1ccc([PH+](c2ccccc2)c2ccccc2)cc1.c1ccc([PH+](c2ccccc2)c2ccccc2)cc1`, the growth inhibition was 1.5% in experiment [1]; 22.2% in experiment [2]; 21.9% in experiment [3]; -7.45% in experiment [4]; -14.9% in experiment [5]; 14.3% in experiment [6].

Source of the values: PubChem BioAssay (NCI).
